From PubChem BioAssay
Active and inactive are the calls of the source.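 Rule for the calls, unless noted: active = inhibition at or above 50% at 10 µM; inactive = inhibition below 50%.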

Key:
[1] = inhibitors of TNFa-induced NFkB p65 translocation, primary screen, imaging, HUVEC, MLSMR starter and 10KST1 sets (AID 438;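 active = inhibition above 20% together with a positive visual image hit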;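 note: compound added about 3h40 before a 20 min TNFalpha stimulation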;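 for inhibition: signal is the nuclear over cytoplasmic p65 intensity ratio per well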); conditions: HUVEC TNFa-induced p65 nuclear translocation; cell count: measured here: nuclei count (cytotoxicity indicator), at 2.08 µM; inhibition: at 2 µM, stronger effect = higher value, 0% TNFa-plus-vehicle, 100% no-TNFa wells
[2] = reduction of polyQ htt aggregates in cells – imaging, exon1htt(103Q)mCFP cells, high-content imaging, primary screen (AID 483;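 active = visual image review flags a hit and inhibition of aggregation exceeds 20%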;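 note: compound exposure lasted 3 days before fixation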;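 for nuclei count: percent of the per-plate median nuclei count of sample wells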); conditions: exon1htt(103Q)mCFP cell line, aggregate imaging, at 2 µM; inhibition of aggregation: stronger effect = higher value; nuclei count: measured here: cell count, toxicity
[3] = endothelial E-selectin expression blockers – imaging, HUVEC, immunofluorescence, MLSMR starter and 10KST1 sets, primary screen (AID 487;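 active = visually confirmed hit in the image check and inhibition above 20%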;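 for inhibition: signal is fraction of cell area covered by stained E-selectin grains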;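 for nuclei count: 100% = median nuclei count of all wells on the same plate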); conditions: HUVEC TNFalpha-induced E-selectin immunofluorescence imaging, at 2 µM; inhibition: stronger effect = higher value; nuclei count: measured here: cell number, toxicity
[4] = target: Voltage-gated potassium channel subunit beta-2 (Rattus norvegicus) (UniProt P62483); test: inhibitors of rat Kvbeta2 reductase activity – biochemical, NADPH fluorescence, primary screen (AID 622;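 active = fluorescence slope higher than the sample average by over 3 SD, cut at about -0.22 in these data, passing the limit was not always enough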;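 note: slope of raw intensity against log time taken from 70 to 1610 s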); conditions: recombinant KvBeta, 4-cyanobenzaldehyde reduction, at 10 µM, stronger effect = higher value
[5] = target: Voltage-gated potassium channel subunit beta-2 (Rattus norvegicus) (UniProt P62483); test: enhancers of rat Kvbeta2 NADPH turnover – biochemical, NADPH fluorescence, primary screen (AID 623;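 active = NADPH fluorescence slope more negative than the mean of all samples by about 3 SD, 99.7% confidence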;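 note: fluorescence intensity change per second fitted from 20 to 320 s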); conditions: Recombinant KvBeta, NADPH fluorescence decrease slope, 10 min; at 10 µM; stronger effect = lower value
[6] = target: Alpha-2C adrenergic receptor (Homo sapiens) (UniProt P18825); test: compounds altering alpha2C-coupled GIRK flux – cell-based, HEK293 alpha2C/GIRK1/2, thallium flux, primary screen (AID 624;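 active = fluorescence slope after compound addition differing from the mean of all screened samples at 99.7% confidence, in either direction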;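 note: slope of fluorescence ratio to pre-addition baseline per second over 15 to 24 s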); conditions: thallium flux BTC fluorescence, at 10 µM, actives lie on both sides
[7] = blockers of RIG-like receptor reporter activation – cell-based, Sendai virus stimulus, luciferase, 10K MLSCN set, TLR/RLR signaling modifier project, primary screen (AID 602276); conditions: HEK293 RL24 IRF3 luciferase reporter, at 10 µM, stronger effect = higher value;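 note: firefly luciferase from ISG56 promoter only with Renilla not read in this screen; 0% = Sendai virus plus DMSO and 100% = medium plus DMSO without virus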
[8] = TLR3 IRF3 reporter activation blockers – cell-based, poly I:C stimulus, luciferase, 10K MLSCN set, primary screen (AID 602277;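 active = inhibition of the reporter signal at or above 50%; inactive = inhibition below 50%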); conditions: HEK293-TLR3 RL24 IRF3 luciferase reporter, at 10 µM, stronger effect = higher value

Sequence of Voltage-gated potassium channel subunit beta-2 (Rattus norvegicus) (P62483 whole entry, looked up): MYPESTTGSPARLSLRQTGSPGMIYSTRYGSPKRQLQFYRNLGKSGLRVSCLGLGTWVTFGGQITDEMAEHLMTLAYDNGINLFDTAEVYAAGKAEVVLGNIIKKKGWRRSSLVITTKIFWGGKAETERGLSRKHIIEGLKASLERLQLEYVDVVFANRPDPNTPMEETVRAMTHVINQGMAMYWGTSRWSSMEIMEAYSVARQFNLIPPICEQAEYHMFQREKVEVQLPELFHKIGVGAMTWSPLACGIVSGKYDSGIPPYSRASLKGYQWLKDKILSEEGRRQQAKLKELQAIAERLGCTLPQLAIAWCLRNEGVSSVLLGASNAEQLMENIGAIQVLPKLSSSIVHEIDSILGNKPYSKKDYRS
Sequence of Alpha-2C adrenergic receptor (Homo sapiens) (P18825 whole entry, looked up): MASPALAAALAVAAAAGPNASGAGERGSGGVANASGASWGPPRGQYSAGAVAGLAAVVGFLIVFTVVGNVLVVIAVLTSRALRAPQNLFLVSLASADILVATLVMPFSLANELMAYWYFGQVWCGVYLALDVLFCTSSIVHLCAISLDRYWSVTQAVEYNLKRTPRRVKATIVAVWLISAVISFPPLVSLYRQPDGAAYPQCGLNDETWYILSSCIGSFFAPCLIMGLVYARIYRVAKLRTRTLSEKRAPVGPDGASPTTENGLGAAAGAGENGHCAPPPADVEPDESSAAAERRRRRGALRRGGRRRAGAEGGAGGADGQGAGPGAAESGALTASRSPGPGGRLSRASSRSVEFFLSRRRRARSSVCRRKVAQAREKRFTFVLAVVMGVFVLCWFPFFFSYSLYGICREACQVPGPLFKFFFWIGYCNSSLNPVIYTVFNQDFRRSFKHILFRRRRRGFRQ

Cn1c(=O)cc(NCCc2ccccc2)[nH]c1=O
cell count [1]: 304
inhibition [1]: 3.4% (inactive)
inhibition of aggregation [2]: -8% (inactive)
nuclei count [2]: 116%
inhibition [3]: -199% (inactive)
nuclei count [3]: 156%
fluorescence slope [4]: -0.43 (inactive)
NADPH fluorescence slope [5]: -0.0001 (inactive)
slope [6]: 0.00647 (inactive)
inhibition [7]: 7.54% (inactive)
inhibition [8]: 27.3% (inactive)

COc1ccc(-n2c(Cc3cccn3C)nnc2SCC(=O)Nc2ccccc2)cc1
cell count [1]: 527
inhibition [1]: -11.3% (inactive)
inhibition of aggregation [2]: 6.5% (inactive)
nuclei count [2]: 79.8%
inhibition [3]: -20.6% (inactive)
nuclei count [3]: 116%
fluorescence slope [4]: -0.55 (inactive)
NADPH fluorescence slope [5]: -2.9e-05 (inactive)
slope [6]: 0.00572 (inactive)
inhibition [7]: 15.3% (inactive)
inhibition [8]: 36.7% (inactive)

Nn1c(SCC(=O)Nc2ccc(Oc3ccccc3)cc2)nnc1C1CC1
cell count [1]: 331
inhibition [1]: -12.3% (inactive)
inhibition of aggregation [2]: 17.5% (inactive)
nuclei count [2]: 91.2%
inhibition [3]: -57.3% (inactive)
nuclei count [3]: 132%
fluorescence slope [4]: -0.378 (inactive)
NADPH fluorescence slope [5]: 1.7e-05 (inactive)
slope [6]: 0.00645 (inactive)
inhibition [7]: -8.58% (inactive)
inhibition [8]: -16% (inactive)

CCN(CC)c1ccc2cc(-c3nc4ccccc4[nH]3)c(=O)oc2c1
cell count [1]: 437
inhibition [1]: 11.7% (inactive)
inhibition of aggregation [2]: 90.2% (active)
nuclei count [2]: 98.9%
inhibition [3]: -74.3% (inactive)
nuclei count [3]: 116%
fluorescence slope [4]: -0.313 (inactive)
NADPH fluorescence slope [5]: 4.5e-05 (inactive)
slope [6]: 0 (active)
inhibition [7]: 20.9% (inactive)
inhibition [8]: 32.6% (inactive)

CCCOC(=O)c1[nH]c2c(c1C)C(=O)CC(c1cc(OC)c(OC)c(OC)c1)C2 (centres undefined)
cell count [1]: 803
inhibition [1]: 1.2% (inactive)
inhibition of aggregation [2]: 2.2% (inactive)
nuclei count [2]: 114%
inhibition [3]: -90.3% (inactive)
nuclei count [3]: 118%
fluorescence slope [4]: -0.567 (inactive)
NADPH fluorescence slope [5]: -2.6e-05 (inactive)
slope [6]: 0.00599 (inactive)
inhibition [7]: 0.863% (inactive)
inhibition [8]: -18.2% (inactive)

COC(=O)c1c(-c2cccs2)csc1NC(=O)CN1CCOCC1
cell count [1]: 345
inhibition [1]: 6% (inactive)
inhibition of aggregation [2]: -6.9% (inactive)
nuclei count [2]: 106%
inhibition [3]: -22.6% (inactive)
nuclei count [3]: 119%
fluorescence slope [4]: -0.519 (inactive)
NADPH fluorescence slope [5]: -5.2e-05 (inactive)
slope [6]: 0.00516 (inactive)
inhibition [7]: 16.1% (inactive)
inhibition [8]: 3.26% (inactive)

CCOc1ccc(C2C(C#N)=C(N)Oc3cc(C)n(CCN(C)C)c(=O)c32)cc1OCC (centres undefined)
cell count [1]: 587
inhibition [1]: -7.4% (inactive)
inhibition of aggregation [2]: 1.7% (inactive)
nuclei count [2]: 98.3%
inhibition [3]: 11.8% (inactive)
nuclei count [3]: 93.1%
fluorescence slope [4]: -0.588 (inactive)
NADPH fluorescence slope [5]: -4.4e-05 (inactive)
slope [6]: 0.00685 (inactive)
inhibition [7]: 14.3% (inactive)
inhibition [8]: 38.2% (inactive)

O=C1NC(Cc2c[nH]c3ccccc23)C(=O)N1CCOc1ccccc1 (centres undefined)
cell count [1]: 674
inhibition [1]: 4.9% (inactive)
inhibition of aggregation [2]: 3.1% (inactive)
nuclei count [2]: 120%
inhibition [3]: -14.9% (inactive)
nuclei count [3]: 138%
fluorescence slope [4]: -0.429 (inactive)
NADPH fluorescence slope [5]: -4.2e-05 (inactive)
slope [6]: 0.00422 (inactive)
inhibition [7]: 13.6% (inactive)
inhibition [8]: 19.7% (inactive)

Cc1ccc(S(=O)(=O)N(CCO)c2cc3c(s2)CCCC3)cc1
cell count [1]: 689
inhibition [1]: -0.8% (inactive)
inhibition of aggregation [2]: 20.5% (inactive)
nuclei count [2]: 73.1%
inhibition [3]: -151% (inactive)
nuclei count [3]: 117%
fluorescence slope [4]: -0.404 (inactive)
NADPH fluorescence slope [5]: -2.1e-05 (inactive)
slope [6]: 0.00447 (inactive)
inhibition [7]: 9.96% (inactive)
inhibition [8]: 21.8% (inactive)

COc1cccc(-c2nnc(SCC(N)=O)n2-c2ccc(Cl)cc2)c1
cell count [1]: 327
inhibition [1]: -6.5% (inactive)
inhibition of aggregation [2]: -11.9% (inactive)
nuclei count [2]: 107%
inhibition [3]: -60.5% (inactive)
nuclei count [3]: 94.5%
fluorescence slope [4]: -0.495 (inactive)
NADPH fluorescence slope [5]: -0.000142 (inactive)
slope [6]: 0.00431 (inactive)
inhibition [7]: 8.3% (inactive)
inhibition [8]: 13.1% (inactive)

COc1ccc2nc(SCC(=O)NC(C)C)[nH]c2c1
cell count [1]: 626
inhibition [1]: 1.4% (inactive)
inhibition of aggregation [2]: -0.8% (inactive)
nuclei count [2]: 104%
inhibition [3]: -35.2% (inactive)
nuclei count [3]: 107%
fluorescence slope [4]: -0.478 (inactive)
NADPH fluorescence slope [5]: 5.9e-05 (inactive)
slope [6]: 0.0062 (inactive)
inhibition [7]: -7.68% (inactive)
inhibition [8]: -5% (inactive)

CC(C)OC(=O)c1ccc(OC(=O)c2cccnc2)cc1
cell count [1]: 424
inhibition [1]: 3.3% (inactive)
inhibition of aggregation [2]: -5.5% (inactive)
nuclei count [2]: 107%
inhibition [3]: 12.1% (inactive)
nuclei count [3]: 104%
fluorescence slope [4]: -0.429 (inactive)
NADPH fluorescence slope [5]: -6.3e-05 (inactive)
slope [6]: 0.00544 (inactive)
inhibition [7]: -2.15% (inactive)
inhibition [8]: -5.2% (inactive)

COCCn1nnnc1C(c1ccccc1OC)N1CCc2ccccc2C1 (centres undefined)
cell count [1]: 511
inhibition [1]: -3.6% (inactive)
inhibition of aggregation [2]: 37.6% (inactive)
nuclei count [2]: 105%
inhibition [3]: -89.6% (inactive)
nuclei count [3]: 96.1%
fluorescence slope [4]: -0.322 (inactive)
NADPH fluorescence slope [5]: -5e-05 (inactive)
slope [6]: 0.00407 (inactive)
inhibition [7]: 16.5% (inactive)
inhibition [8]: 32.8% (inactive)

c1ccc(CC2CCN(c3nc4ccccc4n4nnnc34)CC2)cc1
cell count [1]: 373
inhibition [1]: -13.8% (inactive)
inhibition of aggregation [2]: -7.8% (inactive)
nuclei count [2]: 102%
inhibition [3]: -63.7% (inactive)
nuclei count [3]: 114%
fluorescence slope [4]: -0.312 (inactive)
NADPH fluorescence slope [5]: -3.7e-05 (inactive)
slope [6]: 0.00583 (inactive)
inhibition [7]: 7.26% (inactive)
inhibition [8]: 13.6% (inactive)
